Activity calls are given as the source filed them. No rule for the calls is given here.
Experiments:
[1] = liver-stage malaria parasite load reduction – cell-based, known kinase inhibitor set, luminescence, hepatoma host viability (AID 624392); conditions: Plasmodium liver stage in hepatoma cells, luciferase luminescence, concentration not given here; liver cell % of control: measured here: host liver cell viability; parasite % of control: stronger effect = lower value;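 also: infected cells incubated roughly two days before readout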
[2] = altered dexamethasone sensitivity, NF-kB reporter, cell-based, luciferase, IL-1B stimulus (AID 624486); conditions: IL-1B + dexamethasone, luminescence; percent of negative control (+Dex): actives lie on both sides, concentration not given here; z-score: measured here: IL-1B alone, no Dex;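 as to percent of negative control (+Dex): 100% = mean signal of vehicle control wells on the plate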
[3] = biological target: Cellular tumor antigen p53 (Homo sapiens) (UniProt P04637); test: GFP-p53 level modulators in HPV16+ cells – imaging, known kinase inhibitor set, EGFP/DsRed ratio (AID 1053116); conditions: GFP-p53 stability, stronger effect = higher value; EGFP object count: measured here: GFP-p53 positive objects count;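 also: cells exposed to compounds for 24 h at 37 °C before reading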
[4] = inducers of IRF3 signaling, differentiated THP-1 – cell-based, PMA-stimulated THP-1, luminescence (AID 1053176); conditions: PMA-differentiated THP-1, IRF3 reporter luminescence; stronger effect = higher value

Chain of Cellular tumor antigen p53 (Homo sapiens) (P04637 whole entry, looked up): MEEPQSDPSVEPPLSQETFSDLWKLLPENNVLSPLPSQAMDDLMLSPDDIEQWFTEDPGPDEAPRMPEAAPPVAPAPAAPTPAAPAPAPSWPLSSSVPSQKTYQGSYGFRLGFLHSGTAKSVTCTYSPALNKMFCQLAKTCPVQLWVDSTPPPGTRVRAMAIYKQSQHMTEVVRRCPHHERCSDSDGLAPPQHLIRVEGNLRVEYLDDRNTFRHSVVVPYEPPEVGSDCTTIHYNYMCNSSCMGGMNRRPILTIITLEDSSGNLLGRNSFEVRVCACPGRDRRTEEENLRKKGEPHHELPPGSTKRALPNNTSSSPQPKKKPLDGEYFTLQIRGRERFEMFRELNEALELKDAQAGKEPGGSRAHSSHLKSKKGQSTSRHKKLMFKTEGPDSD

Row | Compound | liver cell % of control [1] [%] | parasite % of control [1] | percent of negative control (+Dex) [2] | z-score [2] | EGFP object count [3] | EGFP/DsRed ratio [3] | fraction signal [4]
1 | Cn1c(=O)c(-c2ccccc2Cl)cc2cnc(NC3CCOCC3)nc21 | 100 | 252% (inactive) | 93% (inactive) | -0.175 | 1 | 0.00654 (inactive) | -0.0055 (inactive)
2 | CC(C)(O)Cn1c(=O)c(Oc2ccc(F)cc2F)cc2cnc(NC3CCOCC3)nc21 | 105 | 58.9% (inactive) | 86% (inactive) | -0.37 | 4 | 0.0773 (inactive) | -0.0135 (inactive)
3 | Cn1cc(C2=C(c3c4n(c5ccccc35)CCC(CN)CC4)C(=O)NC2=O)c2ccccc21 (stereo not drawn) | 127 | 42.3% (inactive) | 94% (inactive) | -0.165 | 30.5 | 0.0801 (inactive) | -0.003 (inactive)
4 | NC1=NC(=O)C(=Cc2ccc3ncccc3c2)S1 | 101 | 50.6% (inactive) | 100% (inactive) | 0.495 | 4 | 0.204 (inactive) | -0.007 (inactive)
5 | O=c1c(Oc2ccc(F)cc2F)cc2cnc(NC3CCOCC3)nc2n1CCCO | 122 | 71.8% (inactive) | 92% (inactive) | -0.815 | 2.5 | 0.0231 (inactive) | 0.0075 (inactive)
6 | Nc1c(C(=O)c2cccc(C#CCN3CCCCC3)c2)cnn1-c1ccc(F)cc1 | 91.6 | 50.5% (inactive) | 101% (inactive) | 0.935 | 1.5 | 0.0667 (inactive) | 0.0075 (inactive)
7 | O=C1Nc2ccc(F)cc2C1=Cc1ccc[nH]1 | 55.9 | 14% (inactive) | 136% (active) | 4.44 | 23 | 0.607 (inactive) | -0.014 (inactive)
8 | Cn1cc(C2=C(c3cn(CCCN=C(N)N)c4ccccc34)C(=O)NC2=O)c2ccccc21 | 110 | 44.7% (inactive) | 101% (inactive) | 0.295 | 7.5 | 0.202 (inactive) | -0.005 (inactive)
9 | Cn1cc(C2=C(c3cn(CCN)c4ccccc34)C(=O)NC2=O)c2ccccc21 | 89.8 | 29.9% (inactive) | 99% (inactive) | 0.435 | 14.5 | 0.0574 (inactive) | 0.0015 (inactive)
10 | COc1ccc(O)c(C(=O)c2ccc(C(=O)O[C@H]3CCCNC[C@@H]3NC(=O)c3ccncc3)cc2)c1F | 113 | 109% (inactive) | 62% (active) | -1.53 | 15.5 | 0.253 (inactive) | 0.001 (inactive)
11 | Cn1cc(C2=C(c3c(S(C)=O)n(C)c4ccccc34)C(=O)NC2=O)c2ccccc21 (stereo not drawn) | 123 | 78.6% (inactive) | 97.5% (inactive) | 0.295 | 5 | 0.591 (inactive) | -0.003 (inactive)
12 | Nc1c(C(=O)c2ccc(CCCN3CCOCC3)cc2)cnn1-c1ccc(F)cc1 | 119 | 61% (inactive) | 106% (inactive) | 0.435 | 2 | 0.0463 (inactive) | 0.001 (inactive)
13 | Cn1cc(C2=C(c3cn(C)c4ncccc34)C(=O)NC2=O)c2ccccc21 | 95.3 | 38.8% (inactive) | 100% (inactive) | -0.87 | 20 | 0.579 (inactive) | -0.009 (inactive)
14 | CC(=O)Nc1ccc2c(c1)c(C1=C(c3cn(C)c4ccccc34)C(=O)NC1=O)cn2C | 87.4 | 47.8% (inactive) | 97.5% (inactive) | -1.79 | 35.5 | 0.557 (inactive) | -0.0135 (inactive)
15 | Cn1c(=O)c(Oc2ccc(F)cc2F)cc2cnc(NC3CCOC3)nc21 (stereo not drawn) | 96.2 | 51.2% (inactive) | 104% (inactive) | 0.575 | 4.5 | 0.257 (inactive) | -0.001 (inactive)
16 | Cc1ccc2c(c1)c(C1=C(c3cn(C)c4ccccc34)C(=O)NC1=O)cn2C | 83 | 41.7% (inactive) | 102% (inactive) | -1.36 | 174 | 0.907 (active) | -0.003 (inactive)
17 | Cn1cc(C2=C(c3cn(CCCCCO)c4ccccc34)C(=O)NC2=O)c2ccccc21 | 97.8 | 31.3% (inactive) | 101% (inactive) | -1.23 | 18.5 | 0.347 (inactive) | -0.0115 (inactive)
18 | Cn1c(=O)c(Cc2ccccc2F)cc2cnc(NC3CCOCC3)nc21 | 106 | 64.6% (inactive) | 107% (inactive) | 0.55 | 2.5 | 0.0998 (inactive) | 0.0035 (inactive)
19 | Cn1cc(C2=C(c3cn(C)c4c([N+](=O)[O-])cccc34)C(=O)NC2=O)c2ccccc21 | 78.7 | 22.7% (inactive) | 102% (inactive) | -0.03 | 18.5 | 0.137 (inactive) | -0.005 (inactive)

Source: PubChem BioAssay
